In PubChem BioAssay (NCATS):
Records with an inconclusive call do not appear. Where a call stands in place of a potency, no number is given. The source made the active and inactive calls. Calls come from the whole dose curve; as a rule, active = well fitted cell-killing curve with a large enough effect; inconclusive = small, poorly fitted or top-dose-only effect, or effect the other way; inactive = no such curve, though single readings can be large or run the other way.

assay: Quantitative High-Throughput drug screen in 47 multiple myeloma cell lines against the NCATS MIPE library collection: ARP1_JJKsccF8 cell viability assay (AID 1918928; note: nearly all actives have a fitted effect of over 40% in size); details: ARP1 myeloma cells viability, CellTiter-Glo ATP, 48 h; series mostly up to 45.8 µM
Source text: PI: Beverly A. Mock Ph.D.
Laboratory of Cancer Biology and Genetics,
Center for Cancer Research, National Cancer Institute,
National Institute of Health, Bethesda, Maryland
Drug resistance and disease progression are common in multiple myeloma (MM) patients, underscoring the need for new therapeutic combinations. […] We hypothesized that effective combinations would reduce MYC expression and enhance p16 activity. […] These preclinical data identify potentially useful drug combinations for evaluation in drug-resistant MM and reveal potential mechanisms of combined drug sensitivity.
Described herein is the primary MIPE qHTS used to cherrypick compounds. Validated compounds were then further tested for potential synergistic activiy.
[1] Peat TJ, Gaikwad SM, Dubois W, Gyabaah-Kessie N, Zhang S, Gorjifard S, Phyo Z, Andres M, Hughitt VK, Simpson RM, Miller MA, Girvin AT, Taylor A, Williams D, D'Antonio N, Zhang Y, Rajagopalan A, Flietner E, Wilson K, Zhang X, Shinn P, Klumpp-Thomas C, McKnight C, Itkin Z, Chen L, Kazandijian D, Zhang J, Michalowski AM, Simmons JK, Keats J, Thomas CJ, Mock BA. Drug combinations identified by high-throughput screening promote cell cycle transition and upregulate Smad pathways in myeloma. Cancer Lett. 2023 Aug 1;568:216284. doi: 10.1016/j.canlet.2023.216284. Epub 2023 Jun 24. PMID: 37356470; PMCID: PMC10408729.
SEQUENCE No. (e.g., 1, 2, 3, etc.); […] (e.g., Cells, Incubation, Reagent, etc.); VALUE and DESCRIPTION.
1; Cells; 5 uL; white, solid bottom 1536-well Greiner assay plate.
2; Compounds; 23 nL; Kalypsis pin tool (Wako USA) equipped with a 1536-well pin head to transfer to the assay plates.
3; Incubation; 48 hours; 37C incubation.
4; Reagent;5uL; CellTiter Glo (Promega).
5; Detector; 425V; Luminescence; Viewlux PerkinElmer.
NOTES (numbers refer to Sequence numbers above)
1. The cell-based screening methods employed in this study were like those previously published. Briefly, the corresponding myeloma cell lines were screened in 1,536-well plates with 500 cells, 5-uL per well for inhibition of cell viability (assessed by measuring ATP levels with CellTiterGlo).
2. NCATS MIPE 4.0 library of approved and investigational drugs were added using the Kalypsis pin tool. Wells treated with DMSO only for 100% viability and media only cells for 0% viability were used as controls.
3. The assay plates were covered and incubated for 48 hours in a 37C, 5% CO2 incubator with controlled humidity.
4. After 48 hours, CellTilter-GloTM luminescent substrate mix (Promega) reagent was added to the assay plate and plates we incubated for 5 min at room temperature.
5. Signal was measured as median relative luminescence units on a ViewLux (PerkinElmer) multiplate reader.
[1] Heske CM, Davis MI, Baumgart JT, Wilson K, Gormally MV, Chen L, Zhang X, Ceribelli M, Duveau DY, Guha R, Ferrer M, Arnaldez FI, Ji J, Tran HL, Zhang Y, Mendoza A, Helman LJ, Thomas CJ. Matrix Screen Identifies Synergistic Combination of PARP Inhibitors and Nicotinamide Phosphoribosyltransferase (NAMPT) Inhibitors in Ewing Sarcoma. Clin Cancer Res. 2017 Dec 1;23(23):7301-7311. doi: 10.1158/1078-0432.CCR-17-1121. Epub 2017 Sep 12. PMID: 28899971; PMCID: PMC6636827.
Potency is the fitted concentration of half-maximal effect.

Structure (SMILES)	Potency
O=C(O)c1nc(=O)[nH]c(=O)[nH]1	inactive
CCC[C@H](N[C@@H](C)C(=O)N1[C@@H]2CCCC[C@H]2C[C@H]1C(=O)O)C(=O)OCC	inactive
CCN1C[C@H](C)n2c(c(O)c3c(=O)n(Cc4ccc(F)c(Cl)c4)nc(C(=O)NC)c32)C1=O	inactive
CC(C)c1c(C(=O)Nc2ccccc2)c(-c2ccccc2)c(-c2ccc(F)cc2)n1CC[C@H](O)C[C@@H](O)CC(=O)O	18.7 µM (active)
COc1cc2c(cc1OC)[C@@H]1Cc3ccc(OC)c(OC)c3CN1CC2	13.2 µM (active)
C[C@@H]1[C@H](C)CC[C@]2(C(=O)O)CC[C@]3(C)C(=CC[C@@H]4[C@@]5(C)CC[C@H](O)C(C)(C)[C@H]5CC[C@]43C)[C@@H]12	42.9 µM (active)
CC(=O)OCC(=O)[C@@]12OC(C)(C)O[C@H]1C[C@H]1[C@@H]3C[C@H](F)C4=CC(=O)C=C[C@]4(C)[C@@]3(F)[C@@H](O)C[C@@]12C	0.0264 µM (active)
Nc1nc(Cl)nc2c1ncn2[C@@H]1O[C@H](CO)[C@@H](O)[C@H]1F	2.35 µM (active)
COc1ccc2c(c1)CC[C@H]1[C@@H]2CC[C@]2(C)[C@@H](NCCCCCCN3C(=O)C=CC3=O)CC[C@H]12	inactive
Cc1ccc(S(=O)(=O)OCC(=O)Nc2ccc(C(=O)O)c(O)c2)cc1	inactive
Nc1ncnc2c1ncn2[C@@H]1O[C@H](CO)[C@@H](O)[C@@H]1O	23.5 µM (active)
C#CCN(C)CC1=Cc2ccccc2Oc2ccccc21	inactive
CC1(C)[C@H]2CC[C@]3(C)[C@@H](C(=O)C=C4[C@@H]5C[C@@](C)(C(=O)O)CC[C@]5(C)CC[C@]43C)[C@@]2(C)CC[C@@H]1O	inactive
Cc1cn([C@@H]2C[C@@H](O)[C@H](CO)O2)c(=O)[nH]c1=O	inactive
O=C(NC[C@H](O)CO)c1ccncc1Nc1ccc(I)cc1F	2.96 µM (active)
COc1cc2ncnc(Nc3cc(Br)c(O)c(Br)c3)c2cc1OC	1.32 µM (active)
CNC(=O)[C@H](CC1=CN=C2C=CCC=C12)NC(=O)[C@@H](CC(=O)NO)CC(C)C	inactive
CC(C)N(CCCNC(=O)Nc1ccc(C(C)(C)C)cc1)C[C@H]1O[C@@H](n2cc(Br)c3c(N)ncnc32)[C@H](O)[C@H]1O	20.9 µM (active)
NC(N)=Nc1nc(CSCCC(N)=NS(N)(=O)=O)cs1	inactive
CCCCC[C@H](O)C=C[C@H]1[C@H](O)CC(=O)[C@H]1CC=CCCCC(=O)O	inactive

Structure (SMILES)	Potency
COc1cc(Cl)cn2c(-c3cccc(NC4CNC4)n3)cnc12	inactive
CCC(c1ccc(O)cc1)C(CC)c1ccc(O)cc1 (stereo not given)	7.43 µM (active)
CC(C)C[C@@H](N)[C@H](O)C(=O)N[C@H](C(=O)N[C@H](C(=O)N[C@@H](CC(=O)O)C(=O)O)C(C)C)C(C)C	inactive
CC[C@H](C=C[C@@H](C)[C@H]1CC[C@H]2[C@@H]3CC=C4C[C@@H](O)CC[C@]4(C)[C@@H]3CC[C@]12C)C(C)C	inactive
CCN1CCN(c2ccc(Nc3cc(N(C)C(=O)Nc4c(Cl)c(OC)cc(OC)c4Cl)ncn3)cc2)CC1	inactive
COc1c(C)c2c(c(O)c1CC=C(C)CCC(=O)O)C(=O)OC2	6.62 µM (active)
CN1CCN(c2ncc(-c3cc(Cl)cc(Cl)c3Cl)c(N)n2)CC1	inactive
CN1CCc2c(n(Cc3ccc(C(=O)NO)cc3)c3ccccc23)C1	18.7 µM (active)
CC1=C(C(=O)Nc2cc3cn[nH]c3cc2F)C(c2ccc(C(F)(F)F)cc2)CC(=O)N1 (stereo not given)	inactive
CN[C@@H]1CN(c2ccc3c(=O)c(C(=O)O)cn(-c4nccs4)c3n2)C[C@@H]1OC	1.82 µM (active)
CN(CC=CC#CC(C)(C)C)Cc1cccc2ccccc12	inactive
CN(C)CC[C@H](CSc1ccccc1)Nc1ccc(S(=O)(=O)NC(=O)c2ccc(N3CCN(Cc4ccccc4-c4ccc(Cl)cc4)CC3)cc2)cc1[N+](=O)[O-]	13.2 µM (active)
NS(=O)(=O)c1cc(Cl)c(Cl)c(S(N)(=O)=O)c1	8.33 µM (active)
CCC[C@H](Nc1nc(-c2ccc(NC(=O)NCC)c(OC)c2)ncc1C)c1cccnc1	0.0083 µM (active)
CCN(CC)CCCCNc1nc2cc(Cl)c(Cl)cc2nc1-c1ccc(-c2cccs2)s1	7.43 µM (active)
CCOC(=O)N1c2ccc(C(F)(F)F)cc2[C@@H](N(Cc2cc(C(F)(F)F)cc(C(F)(F)F)c2)C(=O)OC)C[C@H]1CC	4.69 µM (active)
O=C(Nc1ccccc1)Nc1ccc(-c2ccc(C(=O)[C@H]3CCC[C@H]3C(=O)O)cc2)cc1	inactive
CC(C)C[C@@H](C(=O)N[C@H](C(=O)OC1CCCC1)c1ccccc1)[C@H](O)C(=O)NO	14.8 µM (active)
OCCn1cc(-c2ccc3c(c2)CCC3=NO)c(-c2ccncc2)n1	inactive
O=C(c1ccc(C=Cc2n[nH]c3ccccc23)cc1)N1CCNCC1	13.2 µM (active)
